According to PubChem BioAssay (NCATS):
Inconclusive results are not listed. Values without a mark were called inactive. Activity calls are given as the source filed them. Calls come from the whole dose curve.

Experiment: Primary qHTS for inhibitors of SARS-S pseudo-typed particle cell entry (AID 1479145); note: nearly all actives have a fitted effect of over 45% in size
Details: SARS-S pseudotyped particle cell entry, luciferase reporter; series mostly up to 57.1 µM; activity change, negative = inhibition: at the top concentration
% is set by controls: 0 for no effect and ±100 for the full control effect.

Compound | outcome | activity change, negative = inhibition
COC(=O)Nc1nc2ccc(Sc3ccccc3)cc2[nH]1 | inactive | 
C#CCN(C)Cc1ccccc1 |  | -9.6%
O=C1OC2(c3ccccc31)c1cc(I)c(O)c(I)c1Oc1c2cc(I)c(O)c1I |  | -13.7%
CC(C(=O)O)c1ccc2c(c1)Cc1cccnc1O2 (stereo not drawn) | inactive | 
C=CC[N+]1([C@H]2C[C@H]3[C@@H]4CC[C@H]5C[C@H](OC(C)=O)[C@@H](N6CCCCC6)C[C@]5(C)[C@H]4CC[C@]3(C)[C@H]2OC(=O)CC)CCCCC1 |  | -3.56%
C[C@@H]1C[C@H]2[C@@H]3CCC4=CC(=O)C=C[C@]4(C)[C@@]3(Cl)[C@@H](O)C[C@]2(C)[C@@]1(OC(=O)c1ccco1)C(=O)CCl |  | -13.1%
CC1(C)[C@H](C(=O)O)N2C(=O)C[C@H]2S1(=O)=O |  | -34.8%
CC(=O)O[C@H]1C[C@@H]2CC[C@@H]3[C@H](CC[C@@]4(C)[C@H]3C[C@H]([N+]3(C)CCCCC3)[C@@H]4OC(C)=O)[C@@]2(C)C[C@@H]1N1CCCCC1 |  | -15.6%
C[C@]12CC[C@@H]3c4ccc(O)cc4CC[C@H]3[C@@H]1CC[C@@H]2OC(=O)CCC1CCCC1 | inactive | 
CCC(=O)Oc1ccc2c(c1)CC[C@@H]1[C@@H]2CC[C@@]2(C)[C@H]1C[C@@H](OC(=O)CC)[C@@H]2OC(=O)CC |  | -37.8%
CC1(C)O[C@@H]2C[C@H]3[C@@H]4C[C@H](F)C5=CC(=O)CC[C@]5(C)[C@H]4[C@@H](O)C[C@]3(C)[C@]2(C(=O)CO)O1 | inactive | 
CCOC(=O)c1cccc(N)c1 | inactive | 
COc1cc(NS(=O)(=O)c2ccc(N)cc2)nc(OC)n1 |  | -7.61%
CCCCC1(COC(=O)CCC(=O)O)C(=O)N(c2ccccc2)N(c2ccccc2)C1=O |  | 4.34%
C[C@H]1COc2c(C3(N)CC3)c(F)cc3c(=O)c(C(=O)O)cn1c23 |  | 2.56%
OC1C(O)C(O)C(O)C(O)C1O (stereo not drawn) | inactive | 
O=C1C(CCS(=O)c2ccccc2)C(=O)N(c2ccccc2)N1c1ccccc1 (stereo not drawn) | inactive | 
CC(=O)N(CC(=O)N(C)C)c1ccccc1 | inactive | 
CNC1CCCN(c2c(F)cc3c(=O)c(C(=O)O)cn(C4CC4)c3c2OC)C1 (stereo not drawn) |  | -25.6%

Compound | outcome | activity change, negative = inhibition
CC(O)Cn1cnc2c1c(=O)n(C)c(=O)n2C (stereo not drawn) |  | -12.3%
N[C@H](Cc1c[nH]c2ccccc12)C(=O)O |  | -22.8%
O=C(O)CCC(=O)Nc1ccc(S(=O)(=O)Nc2nccs2)cc1 | inactive | 
NCC1CCC(C(=O)Oc2ccc(CCC(=O)O)cc2)CC1 (stereo not drawn) | inactive | 
C[C@@H]1C[C@H]2[C@@H]3CCC4=CC(=O)C=C[C@]4(C)[C@@]3(F)[C@@H](O)C[C@]2(C)[C@@]1(O)C(=O)COC(=O)c1ccncc1 | inactive | 
CCN(CC)CCNC(C(=O)OCCC(C)C)c1ccccc1 (stereo not drawn) |  | 4.67%
Cc1cccc(N(C)C(=S)Oc2ccc3c(c2)CCC3)c1 |  | -16.8%
O=[N+]([O-])c1nccn1CO[C@@H](CO)[C@H](O)CO |  | -10.8%
CC[N+]1(CC)CCC(=C(c2ccccc2)c2ccccc2)C1C (stereo not drawn) |  | 4.72%
CN(C)CCn1nnnc1SCC1=C(C(=O)O)N2C(=O)[C@@H](NC(=O)Cc3csc(N)n3)[C@H]2SC1 |  | -5.44%
O=C(O)c1cn(-c2ccc(F)cc2)c2cc(N3CCNCC3)c(F)cc2c1=O |  | -18.8% [at 26.4 µM]
Oc1cc(O)c2c(c1)O[C@H](c1ccc(O)c(O)c1)[C@H](O)C2 |  | -29.9%
CN(C)C(=O)Oc1cccc([N+](C)(C)C)c1 |  | -4.08%
O=C(NN1CCCC1)NS(=O)(=O)c1ccc(Cl)cc1 |  | 3.32%
C/C=C/c1ccc(O)c(OC)c1 | inactive | 
CCCCC(=O)O[C@]1(C(=O)CO)CC[C@H]2[C@@H]3CCC4=CC(=O)CC[C@]4(C)[C@H]3[C@@H](O)C[C@@]21C | inactive | 
Cc1[nH]c(=O)c(C#N)cc1-c1ccc2nccn2c1 | inactive | 
CCCCNc1cc(C(=O)O)cc(S(N)(=O)=O)c1Oc1ccccc1 |  | -25%
Cc1cccc(N(C)C(=S)Oc2ccc3ccccc3c2)c1 | inactive | 
